# Activity calls are given as the source filed them. How the source made its calls: active means hit-call score of the fitted dose curve at least 0.9, where 1 is the maximum; inactive means score below 0.9.
# Assay: Tanguay_ZF_120hpf_ANY: Oregon State University Tanguay Lab 120 Hour Post-fertilization zebrafish Assay for Any Mortality and Malformation (AID 2284404)
# Description: Tanguay_ZF_120hpf is a whole embryo, multiplexed endpoint assay using zebrafish larvae exposed for 120 hours post fertilization on a 96-well plate.Tanguay_ZF_120hpf_ANY is one of one assay component(s) measured or calculated from the Tanguay_ZF_120hpf assay. It is designed to make measurements of developmental malformations and mortality as detected with brightfield microscopy and combines scoring from 13 other assay components measuring more specific morphologies.Data from the assay component Tanguay_ZF_120hpf_ANY was analyzed into 1 assay endpoints. This assay endpoint, Tanguay_ZF_120hpf_ANY, was analyzed in the positive analysis fitting direction relative to DMSO as the negative control and baseline of activity. Using a type of morphology reporter, gain-of-signal activity can be used to understand changes in developmentals as they relate to the whole embryo. To generalize the intended target to other relatable targets, this assay endpoint is annotated to the zebrafish development intended target family, where the subfamily is embryonic morphogenesis and mortality.
# Zebrafish husbandry: Tropical 5D wild-type adult zebrafish were housed in at an approximate density of 1000 per 100 gallon tank at the Sinnhuber Aquatic Research Laboratory, Oregon State University, Corvallis, OR. Each tank was kept at standard laboratory conditions of 28C on a 14-h light/10-h dark photoperiod in fish water consisting of reverse osmosis water supplemented with a commercially available salt (Instant Ocean). Spawning funnels were placed into the tanks the night prior, and embryos were collected and staged. To increase bioavailability, the chorion was enzymatically removed using pronase (63.6mg/ml, >/= 3.5U/mg, Sigma-Aldrich: P5147) at 4 hours post fertilization (hpf) using a custom automated dechorionator.Chemical exposures: Six hpf dechorionated embryos were placed 1 embryo per well in a 96-well plate prefilled with 90 ul of EM using automated embryo placement systems (AEPS). Ten microliters of each row of dilution plate 2 was added to 2 exposure plates. The final DMSO concentration used was 0.64% (vol/vol). Thirty-two embryos were also exposed to 5uM trimethyltin chloride (positive control). Plates were sealed to prevent evaporation and foil covered to reduce light exposure and kept in a 28C incubator. Embryos were statically exposed until 120 hpf. At 24 hpf, embryos were assessed for photomotor response using a custom photomotor response analysis tool (PRAT) and for developmental toxicity endpoints (MO24: mortality at 24 hpf, DP: developmental progression, SM: spontaneous movement, and NC: notochord distortion). At 120 hpf, locomotor activity was measured using Viewpoint Zebralab and assessed for 13 endpoints. Zebrafish acquisition and analysis program (ZAAP), a custom program designed to inventory, acquire, and manage zebrafish data, was used to collect developmental endpoints as either present or absent (i.e., binary responses were recorded). If mortality occurred for an embryo (at either 24 or 120 hpf), the non-mortality endpoints were not measured.
SMILES,outcome,AC50
NC(=O)C(F)(F)C(F)(F)C(F)(F)C(F)(F)F,inactive,–
FC(F)(F)C(F)(F)C(F)(F)C(F)(F)CCI,inactive,–
FC(F)(F)C(F)(F)C(F)(F)C(F)(F)C(F)(F)CCI,inactive,–
FC(F)(F)C(F)(F)C(F)(F)C(F)(F)C(F)(F)C(F)(F)CC1CO1 (stereo not given),inactive,–
O=S(=O)(OCCOC(F)(F)F)C(F)(F)F,inactive,–
O=C(O)C(F)(F)C(F)(F)C(F)F,inactive,–
COC(=O)CCC(F)(F)C(F)(F)C(F)(F)C(F)(F)F,inactive,–
O=S(=O)(O)C(F)(F)C(F)(F)C(F)(F)C(F)(F)C(F)(F)C(F)(F)C(F)(F)F,–,33 µM (active)
C=CC(F)(F)C(F)(F)C(F)(F)C(F)(F)C(F)(F)C(F)(F)C(F)(F)C(F)(F)F,inactive,–
O=C(O)C(F)(F)C(F)(F)C(F)(F)C(F)(F)C(F)(F)C(F)(F)C(F)(F)C(F)(F)C(F)(F)C(F)F,–,28.8 µM (active)
FC(F)(F)C(F)(F)C(F)(F)C(F)(F)C(F)(F)C(F)(F)C(F)(F)C(F)(F)CCS,inactive,–
FC(F)(F)C(F)(F)C(F)(F)CI,inactive,–
O=P(O)(O)OCCC(F)(F)C(F)(F)C(F)(F)C(F)(F)C(F)(F)C(F)(F)F,–,39.1 µM (active)
O=C(CC(=O)C(F)(F)C(F)(F)F)C(F)(F)F,–,0.0499 µM (active)
FC(F)(F)C(F)(F)C(F)(F)C(F)(F)C(F)(F)C(F)(F)C(F)(F)I,inactive,–
OCC(F)(F)C(F)(F)C(F)(F)C(F)(F)C(F)(F)C(F)(F)F,–,112 µM (active)
C=C(C)C(=O)OCC(F)(F)C(F)(F)C(F)(F)C(F)(F)C(F)(F)C(F)(F)C(F)(F)F,inactive,–
FC1CC(F)(F)C(F)(F)C1(F)F (stereo not given),inactive,–
FC(F)(F)C(F)(F)C(F)(F)N(C(F)(F)C(F)(F)C(F)(F)F)C(F)(F)C(F)(F)C(F)(F)F,inactive,–
C=CC(F)(F)C(F)(F)C(F)(F)C(F)(F)C(F)(F)C(F)(F)C(F)(F)C(F)(F)C=C,–,10.3 µM (active)

SMILES,outcome,AC50
O=C(O)C(F)(F)C(F)(F)C(F)(F)C(F)(F)C(F)(F)C(F)(F)C(F)(F)C(F)(F)Cl,–,39.8 µM (active)
O=S(=O)(OCC(F)F)C(F)(F)F,inactive,–
O=C(O)C(F)(F)C(F)(F)F,inactive,–
FC(F)(F)C(F)(F)C(F)(F)C(F)(F)C(F)(F)C(F)(F)C(F)(F)C(F)(F)F,inactive,–
CC(C)(C)C(=O)CC(=O)C(F)(F)C(F)(F)C(F)(F)F,inactive,–
O=C(O)C(F)(F)C(F)(F)C(F)(F)C(F)(F)C(F)(F)C(F)(F)C(F)(F)C(F)(F)C(F)(F)C(F)(F)C(F)(F)C(F)(F)C(F)(F)F,inactive,–
O=C(O)C(F)(OC(F)(F)C(F)(OC(F)(F)C(F)(OC(F)(F)C(F)(F)C(F)(F)F)C(F)(F)F)C(F)(F)F)C(F)(F)F (stereo not given),inactive,–
O=C(O)C(F)(OC(F)(F)C(F)(OC(F)(F)C(F)(F)C(F)(F)F)C(F)(F)F)C(F)(F)F (stereo not given),inactive,–
Cc1ccc(S(=O)(=O)OCC(F)(F)C(F)(F)C(F)(F)C(F)(F)C(F)(F)C(F)F)cc1,inactive,–
O=C(O)C(F)(F)C(F)(F)C(F)(F)F,inactive,–
O=C(O)C(F)(F)C(F)(F)C(F)(F)C(F)(F)C(F)(F)C(F)(F)C(F)(F)C(F)(F)C(F)(F)C(F)(F)C(F)(F)C(F)(F)F,–,26.3 µM (active)
O=C(O)C(F)(F)C(F)(F)OC(F)(F)F,inactive,–
CCCCCCCCC(F)(F)C(F)(F)C(F)(F)C(F)(F)C(F)(F)C(F)(F)F,inactive,–
N=C(N)C(F)(F)C(F)(F)C(F)(F)C(F)(F)C(F)(F)C(F)(F)C(F)(F)F,inactive,–
OCC(F)(F)C(F)(F)C(F)(F)C(F)F,inactive,–
OCCCC(F)(F)C(F)(F)C(F)(F)C(F)(F)C(F)(F)C(F)(F)C(F)(F)F,inactive,–
OCCCC(F)(F)C(F)(F)C(F)(F)F,inactive,–
OCC(F)(F)C(F)(F)C(F)(F)F,inactive,–
C=CC(=O)OCC(F)(F)C(F)(F)C(F)(F)C(F)(F)C(F)(F)C(F)(F)C(F)(F)F,inactive,–
OCC(F)(F)C(F)(F)C(F)(F)C(F)(F)C(F)(F)C(F)F,inactive,–

# From PubChem BioAssay (EPA / NIEHS)
